High-throughput results (PubChem BioAssay)
Shown are actives, neighbours in structure and some others; about 6.7% of the full set was active somewhere.
C diff HTS: C. difficile growth inhibition; Clostridium difficile clinical isolate growth, OD600, 24 h; hits give low values; growth activity, negative = inhibition, % at 16 µg/mL (by protocol); actives 0.25% (n = 86,000); AID 1259249;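 active = mean growth activity at or below -80% and every replicate also at or below -80%; inconclusive = mean at or below -80% but some replicate above -80%; inactive = mean growth activity above -80%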;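 note: 0% = DMSO wells and -100% = levofloxacin 16 µg/mL wells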
Pf Dd2 inh: P. falciparum Dd2 growth inhibition; SYBR Green, 72 h; hits give low values; AID 1159554; actives 2.3% (n = 94,000); activity change, % at 10 µM; in the data active = activity change below about -80%; inconclusive = no clear call, values can overlap the other calls
T cruzi growth-1: blocks T. cruzi growth in NIH3T3 culture. T. cruzi beta-gal in NIH3T3, GalScreen luminescence, 90 h. inhibition, % at 8.34 µM. actives 5.9% (n = 77,000). AID 624255;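 active = mean inhibition above about 93%, with at least 55% of replicates each passing it, limit read from the data, passing the limit was not always enough; inconclusive = only one of those two conditions holds; inactive = neither condition holds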
T cruzi growth-2: inhibitors of T. cruzi proliferation. T. cruzi beta-gal in NIH3T3, GalScreen luminescence, 90 h. AID 651739. actives 72% (n = 5,600). shares compounds with T cruzi growth-1. inhibition, % at 8.35 µM;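 active = mean replicate inhibition above about 95% and at least 55% of replicates individually reaching it, limit read from the data; inconclusive = only one of the two criteria is met; inactive = neither criterion is met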
T cruzi growth-3: inhibitors of T. cruzi proliferation | shares compounds with T cruzi growth-1 | T. cruzi beta-gal in NIH3T3, GalScreen luminescence, 90 h | inhibition, % at 2.09 µM | actives 21% (n = 5,600) | AID 651740;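 active = mean inhibition above about 95%, with at least 55% of replicates also reaching it, limit read from the data; inconclusive = meets just one of the two conditions; inactive = meets neither condition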;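 note: plate controls were neutral control median for no effect and positive control median for full effect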
NIH3T3 tox: cytotoxicity in mouse NIH/3T3 fibroblasts; actives 14% (n = 5,600); AID 651742; shares compounds with T cruzi growth-1; cytotoxicity (signal decrease), % at 8.35 µM; NIH/3T3 viability, CellTiter-Glo ATP luminescence, 90 h;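 active = mean signal decrease across replicates above about 35% based on untreated-well scatter, with enough replicates individually passing, limit read from the data; inconclusive = no rule stated though some were filed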;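 note: 0% = median of neutral control wells and 100% = median of positive control wells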
3T3 cytotox 2: NIH/3T3 (mouse) viability loss. actives 56% (n = 5,600). inhibition, % at 24.9 µM. shares compounds with T cruzi growth-1. NIH/3T3 viability, CellTiter-Glo ATP luminescence, 90 h;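 active = mean loss of cell viability signal at or above a set limit, and enough replicates individually reaching it; inconclusive = meets only the mean limit or only the replicate share; inactive = meets neither condition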;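 note: 0% = median of neutral control wells and 100% = median of positive control wells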
An asterisk follows results filed as active; ? = inconclusive; . = not tested or not shown.

SMILES	C diff HTS	Pf Dd2 inh	T cruzi growth-1	T cruzi growth-2	T cruzi growth-3	NIH3T3 tox	3T3 cytotox 2
CCCNC(=O)N1[C@H](CO)[C@@H](c2ccc(-c3ccccc3)cc2)[C@@H]1CNC(C)=O	-1.2	1.8	0.8	.	.	.	.
COc1cccc(NC(=O)N2C[C@@H](O)COC[C@H]3O[C@H](CC(=O)NCc4ccccc4F)CC[C@@H]32)c1	-2.0	7.4	.	.	.	.	.
C[C@H](CO)N1C[C@H](C)[C@@H](CN(C)CC2CCCCC2)Oc2ccc(NC(=O)CCC(F)(F)F)cc2C1=O	7.8	12.2	?	45.6	-20.7	-7.2	6.9
C[C@@H]1CCCCO[C@H](CN(C)C(=O)CCCN(C)C)[C@H](C)CN([C@H](C)CO)C(=O)c2cc(NC(=O)c3ccccc3)ccc2O1	-1.4	.	-6.5	.	.	.	.
COc1ccc(CN(C)C[C@H]2Oc3ccc(NC(=O)C4CC4)cc3CC(=O)N([C@@H](C)CO)C[C@H]2C)cc1	-6.6	6.5	33.0	.	.	.	.
C[C@H](CO)N1C[C@H](C)[C@@H](CN(C)C(=O)Nc2cccc3ccccc23)Oc2ccc(NS(=O)(=O)c3cn(C)cn3)cc2CC1=O	-3.2	16.4	-15.5	.	.	.	.
C[C@H](CO)N1C[C@H](C)[C@@H](CN(C)C)Oc2cc(C#CC3CCCCC3)ccc2S1(=O)=O	16.5	-53.9	76.4	.	.	.	.
COc1ccc(S(=O)(=O)Nc2ccc3c(c2)CC(=O)N([C@H](C)CO)C[C@@H](C)[C@H](CN(C)S(=O)(=O)c2ccc(C)cc2)O3)cc1	-8.8	-25.2	-17.8	.	.	.	.
Cn1cnc(S(=O)(=O)N2CCCCN3[C@H](CO)[C@H](c4ccc(C#CC5CCCC5)cc4)[C@@H]3C2)c1	-17.1	-20.0	106.6*	?	28.9	29.0	33.4*
Cn1cnc(S(=O)(=O)N2CC[C@H]3[C@H](CO)Nc4ccc(-c5cccc(F)c5)cc4[C@H]32)c1	-12.9	4.1	110.1*	98.8*	29.9	-1.5	2.8
COc1ccc(S(=O)(=O)Nc2ccc3c(c2)C(=O)N([C@@H](C)CO)C[C@@H](C)[C@H](CN(C)Cc2ccc(Cl)c(Cl)c2)O3)cc1	10.0	-21.8	120.9*	95.8*	67.8	39.9*	105.2*
CC(C)NC(=O)N(C)C[C@H]1Oc2ccc(NC(=O)CCCCCC(=O)Nc3ccccc3N)cc2C(=O)N([C@H](C)CO)C[C@H]1C	2.0	-8.1	-6.8	.	.	.	.
C[C@H](CO)N1C[C@H](C)[C@H](CN(C)S(C)(=O)=O)Oc2cc(C#CC3CCCC3)ccc2S1(=O)=O	.	3.5	?	100.4*	35.3	27.4	65.8*
C[C@@H]1CN([C@@H](C)CO)C(=O)c2cc(NS(=O)(=O)c3ccc(F)cc3)ccc2O[C@@H](C)CCCCO[C@H]1CN(C)Cc1ccncc1	0.1	-16.4	.	.	.	.	.
CO[C@@H]1CN(C)C(=O)c2ccc(NC(C)=O)cc2OC[C@H](C)N(CCc2ccccc2)C[C@H]1C	.	1.4	-34.2	.	.	.	.
COc1ccc(NC(=O)Nc2ccc3c(c2)C(=O)N([C@H](C)CO)C[C@@H](C)[C@@H](CN(C)C(=O)c2ccccc2)OCCCC[C@H](C)O3)cc1	10.0	-27.4	45.7	.	.	.	.
Cc1ccccc1-c1ccc([C@@H]2[C@@H](CO)N3CCCCN(C(=O)Nc4ccc(F)cc4)C[C@@H]23)cc1	54.5	-13.3	92.5	.	.	.	.
COc1ccc(S(=O)(=O)N(C)C[C@@H]2Oc3ccc(NC(=O)C4CCCCC4)cc3CC(=O)N([C@H](C)CO)C[C@H]2C)cc1	-5.4	-15.2	43.7	.	.	.	.
C[C@@H]1CCCCO[C@H](CN(C)C(=O)Nc2cccc3ccccc23)[C@H](C)CN([C@@H](C)CO)C(=O)c2cc(NC(=O)Cc3ccccc3)ccc2O1	16.6	-75.1	107.3*	103.1*	57.1	0.2	-7.5
C[C@@H]1CCCCO[C@@H](CN(C)C(=O)C2CCCCC2)[C@@H](C)CN([C@H](C)CO)C(=O)c2cc(NC(=O)Nc3cccc4ccccc34)ccc2O1	4.3	-72.3	70.7	.	.	.	.
C[C@H]1CN([C@@H](C)CO)C(=O)c2cccc(NC(=O)c3cnccn3)c2O[C@@H]1CN(C)Cc1ccc(Cl)c(Cl)c1	17.8	-8.2	109.0*	84.3	-3.4	-10.7	49.7*
CCC(=O)N1C[C@@H](C)[C@H](OC)CN(C)C(=O)c2ccc(NC(=O)c3ccc(OC)cc3)cc2OC[C@H]1C	.	-8.0	-15.3	.	.	.	.
CCCC#Cc1ccc2c(c1)O[C@H](CN(C)C(=O)CC1CC1)[C@@H](C)CN([C@H](C)CO)S2(=O)=O	14.4	-46.2	101.4*	107.7*	47.6	4.1	20.1
